Laboratory results from PubChem BioAssay (Tox21).
Inconclusive results are not listed. Values without a mark were called inactive. Calls follow the shape of the dose curve; as a rule, active = well fitted activation curve with a large enough effect in the signal ratio in the repeat runs (not every such curve was filed as active); inconclusive = weak or mixed curves; inactive = flat fitted curve, though single readings scatter; the % refers to the signal ratio.

assay: qHTS assay to identify small molecule agonists of the TGF-beta/Smad signaling pathway (AID 1346859); conditions: SBE-bla HEK293T, TGF-beta/Smad beta-lactamase reporter, 5 h; series mostly up to 76.8 µM; activation: at the top concentration
Source text: U.S. Tox21 Program National Center for Advancing Translational Sciences [NCATS] NIH Chemical Genomics Center [NCGC] U.S. Environmental Protection Agency [EPA] National Institutes of Environmental Health Sciences [NIEHS] National Toxicology Program [NTP] U.S. Food and Drug Administration [FDA] Tox21 Assay Overview: Transforming growth factor beta (TGF-beta) superfamily consists of a large number of structurally related dimeric proteins that act as hormones or local mediators in regulating a wide range of biological functions. This superfamily includes TGF-betas themselves, the bone morphogenetic proteins (BMPs) and the activins. These ligands induce oligomerization of serine/threonine receptor kinases and phosphorylate the cytoplasmic signaling molecules of Smad protein family. CellSensor SBE-bla HEK 293T cell line (Life Technologies, Carlsbad, CA), responsive to TGF-beta was used to screen Tox21 10K compound library for identification of agonists/antagonists of the Smad signaling pathway. This cell line contains a beta-lactamase reporter gene under control of the Smad binding element (SBE) stably integrated into HEK 293T cells.
Tox21 Assay Protocol Summary: SBE-bla HEK 293T cells were dispensed at 4,000/well in 6 uL of assay medium into black wall/clear-bottom 1536-well plates using a Multidrop Combi (ThermoFisher Scientific, Waltham, MA) dispenser. After the assay plates were incubated at 37 C and 5% CO2 for an overnight, 23 nL of compounds dissolved in DMSO, positive controls or DMSO only was transferred to the assay plate by a Pintool station (Kalypsys, San Diego, CA). The assay plates were incubated at 37 C and 5% CO2 for 5 hr. One uL of LiveBLAzer B/G FRET substrate (Life Technologies) was added using a Flying Reagent Dispenser (Aurora Discovery, San Diego, CA) and the plates were incubated at room temperature for 2 hr. Fluorescence intensity (405 nm excitation, 460 nm and 530 nm emissions) was measured using an Envision plate reader (PerkinElmer, Shelton, CT).
% is scaled to controls: 0 for no effect and ±100 for the full control effect.

Structure (SMILES) | activation
C[C@H](N)[C@H](O)c1cccc(O)c1 | 3% [at 35.3 µM]
NCCN1CCOCC1 | -1.1%
CC(C)NCC(O)COc1cccc2[nH]ccc12 (stereo not given) | -0.864% [at 35.3 µM]
CCCCCCN | 1.21%
CC(C)C[C@H](NC(=O)CNC(=O)[C@H](Cc1ccc(O)cc1)NC(=O)[C@H](CO)NC(=O)[C@H](Cc1c[nH]c2ccccc12)NC(=O)[C@H](Cc1cnc[nH]1)NC(=O)[C@@H]1CCC(=O)N1)C(=O)N[C@@H](CCCN=C(N)N)C(=O)N1CCC[C@H]1C(=O)NCC(N)=O (stereo in doubt) | -0.0168% [at 35.3 µM]
Brc1ccc(-c2ccccc2)cc1 | 1.89%
COC(=O)CCc1ccc(OCC(O)CNC(C)C)cc1 (stereo not given) | -0.125% [at 35.3 µM]
Cc1ccsc1/C=C/C1=NCCCN1C | 0.101% [at 35.3 µM]
C=CCCCCCCCCCCCC | 3.39%
CN(C)CCOCCO | 3.64%
CC(C)=CCOC(=O)c1ccccc1 | 3.55%
COc1nccnc1NS(=O)(=O)c1ccc(N)cc1 | 2.75% [at 35.3 µM]
OCCN(CCO)c1cccc(Cl)c1 | 0.467%
CCOC(=O)/C=C/c1ccccc1 | -1.11%
CC(C)CCCC(C)(C)O | 3.49%
CC(=O)NCc1c(I)c(NC(C)=O)c(I)c(C(=O)O)c1I | 3.9% [at 35.3 µM]
Nc1ccc([N+](=O)[O-])c(N)c1 | -7.34%
O=P(O)(O)OP(=O)(O)O | -1.36%
CCn1ccc(NS(=O)(=O)c2ccc(N)cc2)nc1=O | -2.8% [at 35.3 µM]
O=C(OCC(O)CO)c1ccccc1Nc1ccnc2c(C(F)(F)F)cccc12 (stereo not given) | 0.846% [at 35.3 µM]

Structure (SMILES) | activation
CCCCCCCCSCC | 2.57%
CC(=O)Nc1ccc(S(=O)(=O)Cl)cc1 | 1.76%
CCCCOC(=O)c1ccccc1 | 0.402%
CC(C)(C)c1cc(CCC(=O)NN)cc(C(C)(C)C)c1O | 0.347%
CN(C)C(=O)CNC(=O)Cc1ccccc1 | 0.802% [at 35.3 µM]
Nc1nnc(-c2cccc(Cl)c2Cl)c(N)n1 | 0.837% [at 35.3 µM]
BrCc1cccc(Oc2ccccc2)c1 | 2.46%
O=C(O)Cc1ccc(Cl)cc1Cl | -0.254%
CCOC(=O)c1ncn2c1CN(C)C(=O)c1cc(F)ccc1-2 | -0.188% [at 35.3 µM]
COCCOCCOCCOCCO | 0.131%
COc1cc2c(cc1OC)[C@@H]1CC(=O)[C@@H](CC(C)C)CN1CC2 | 4.48% [at 35.3 µM]
O=C1CCCC(=O)O1 | 1.29%
CC(C)(C)c1nnc(NS(=O)(=O)c2ccc(N)cc2)s1 | 0.0857% [at 35.3 µM]
CCOC(=O)[C@H](CCc1ccccc1)N[C@@H](C)C(=O)N1C(=O)N(C)C[C@H]1C(=O)O | 2.34% [at 35.3 µM]
CC(=O)Nc1cccc(C)c1 | 0.185%
CCOCCOCCOCC | 0.933%
CCCCCCCC/C=C\CCCCCCCC(=O)OCCCC | -1.96% [at 15.8 µM]
COCCOCCOCCOCCOCCO | 0.193%
CCCC/C=C\CCCCCCCCCC=O | 3.29%
CC(C)(C)NC(N)=O | 1.91%
